IDE exosite FP: exo-site inhibitors of human IDE, primary screen, biochemical, fluorescence anisotropy, probe displacement | Insulin-degrading enzyme (Homo sapiens), P14735 | purified IDE, FL-6b probe fluorescence polarization; active compounds read low | z-score at 20 µM | 17,000 tested, 6.3% active;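 active means z-score of -3 or lower, meaning strong loss of probe binding signal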;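 further: His-tagged human IDE residues 42-1019 made in E. coli with 30 nM FL-6b probe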
Target sequence (P14735 42-1019 limits assumed): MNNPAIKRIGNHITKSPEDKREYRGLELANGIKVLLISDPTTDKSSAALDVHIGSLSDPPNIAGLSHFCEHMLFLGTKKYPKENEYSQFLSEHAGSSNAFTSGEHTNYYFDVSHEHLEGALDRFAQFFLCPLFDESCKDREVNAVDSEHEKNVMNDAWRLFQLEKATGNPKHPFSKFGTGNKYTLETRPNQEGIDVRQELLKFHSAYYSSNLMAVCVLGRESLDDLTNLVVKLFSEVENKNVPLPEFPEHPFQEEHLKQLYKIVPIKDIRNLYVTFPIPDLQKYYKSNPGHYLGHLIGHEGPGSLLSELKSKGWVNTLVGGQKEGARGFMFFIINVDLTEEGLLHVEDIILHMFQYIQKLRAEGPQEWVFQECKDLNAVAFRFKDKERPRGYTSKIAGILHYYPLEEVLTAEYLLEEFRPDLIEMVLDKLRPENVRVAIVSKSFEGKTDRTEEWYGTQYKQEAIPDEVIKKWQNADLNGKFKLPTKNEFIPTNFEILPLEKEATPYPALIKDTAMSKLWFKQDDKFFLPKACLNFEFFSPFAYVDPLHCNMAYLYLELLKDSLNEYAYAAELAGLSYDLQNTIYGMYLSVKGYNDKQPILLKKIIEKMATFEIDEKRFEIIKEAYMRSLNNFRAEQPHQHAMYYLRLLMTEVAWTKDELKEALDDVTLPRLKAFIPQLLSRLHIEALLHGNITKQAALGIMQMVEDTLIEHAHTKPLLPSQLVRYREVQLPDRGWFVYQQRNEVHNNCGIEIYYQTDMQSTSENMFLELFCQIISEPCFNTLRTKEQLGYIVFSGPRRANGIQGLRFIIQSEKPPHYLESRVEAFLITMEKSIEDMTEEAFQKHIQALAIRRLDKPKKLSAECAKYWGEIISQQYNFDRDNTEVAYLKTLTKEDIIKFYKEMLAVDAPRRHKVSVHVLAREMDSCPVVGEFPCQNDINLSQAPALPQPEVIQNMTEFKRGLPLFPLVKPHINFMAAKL
The depositor's hits bear a star; ! = a repeat was not active. Shown is part of a subset that was picked to be rich in hits.

SMILES	IDE exosite FP
COc1cccc(NC(=O)Nc2ccc3c(c2)C(=O)N(C)C[C@H](OC)[C@H](C)CN[C@H](C)CO3)c1	1.65
COCC#Cc1ccc([C@@H]2[C@@H](CO)N3CCCCN(Cc4cccnc4)C[C@@H]23)cc1	-1.06
COc1ccc2c3c(n(C)c2c1)[C@H](CO)N(C(C)=O)CC31CCN(C(=O)c2cnccn2)CC1	-1.57
CCCN1C[C@@H](C)[C@H](OC)CN(C)C(=O)c2cc(NC(=O)Nc3cccc(F)c3)ccc2OC[C@@H]1C	1.54
CN1c2ccc(Br)cc2[C@H]2[C@H](CCN2C(=O)CN2CCOCC2)[C@H]1CO	2.63
CS(=O)(=O)N1CC(=O)N2[C@H](CO)[C@@H](c3ccc(C#Cc4ccc(F)cc4)cc3)[C@H]2C1	0.853
O=C(c1ccc(F)cc1)N1CC(=O)N2[C@H](CO)[C@H](c3ccc(-c4ccccc4)cc3)[C@H]2C1	-0.525
CN1CCCCN2[C@H](CO)[C@@H](c3ccc(-c4cccnc4)cc3)[C@@H]2C1	1.8
OC[C@H]1[C@@H](c2ccc(-c3cccc(F)c3)cc2)[C@H]2CN(Cc3cncnc3)CCCCN21	1.45
C/C=C/c1ccccc1[C@@H]1[C@@H](CO)N(C(C)=O)[C@H]1C#N	-1.42
N#C[C@@H]1[C@H](c2ccccc2C2=CCCC2)[C@@H](CO)N1C(=O)C1CCOCC1	-0.307
O=C(CC1CC1)N1CC2(C1)[C@H](c1ccccc1)[C@@H](CO)N2Cc1ccccn1	1.37
COc1ccccc1S(=O)(=O)N[C@H]1C=C[C@@H](CC(=O)N2CCOCC2)O[C@@H]1CO	-0.0542
CCCC#Cc1ccc([C@@H]2[C@@H](CO)N3C(=O)CN(C(=O)NCCC)C[C@@H]23)cc1	1.75
CCS(=O)(=O)N1CC(=O)N2[C@H](CO)[C@@H](c3ccc(-c4ccc(F)cc4)cc3)[C@H]2C1	3.79
N#C[C@@H]1[C@@H](c2ccccc2C2=CCCCC2)[C@@H](CO)N1C(=O)CN1CCOCC1	-0.507
COc1cccc(C#Cc2ccc([C@@H]3[C@@H](CO)N4C(=O)CN(C(=O)Cc5ccccc5)C[C@H]34)cc2)c1	2.23
C[C@@H]1CN([C@@H](C)CO)C(=O)c2cc(C#Cc3ccccc3)cnc2O[C@@H]1CN(C)C(=O)c1ccccc1	-4.04*
O=C(C1CC1)N1CC(=O)N2[C@H](CO)[C@@H](c3ccc(-c4ccccc4F)cc3)[C@H]2C1	1.75
CCCC#Cc1ccc2c(c1)[C@@H]1[C@@H](CCN1S(=O)(=O)c1ccccc1C)[C@@H](CO)N2	2.36
O=C(Nc1ccccc1F)N1CC(=O)N2[C@H](C1)[C@@H](c1ccc(-c3ccc(F)cc3)cc1)[C@@H]2CO	-1.28
COC(=O)c1ccc(CN2CC(=O)N3[C@H](CO)[C@@H](c4ccc(-c5ccccc5)cc4)[C@H]3C2)cc1	2.19
Cc1ccccc1S(=O)(=O)N1CCCCN2[C@H](CO)[C@H](c3ccc(-c4cncnc4)cc3)[C@@H]2C1	4.51
CN1CCCCN2[C@H](CO)[C@H](c3ccc(C#Cc4ccccc4F)cc3)[C@H]2C1	-4.48*
CS(=O)(=O)N1CC2(C1)[C@H](c1ccccc1)[C@@H](CO)N2Cc1ccccc1	-1.33
SMILES	IDE exosite FP
O=C(CC1CC1)N1CC(=O)N2[C@H](C1)[C@@H](c1ccc(-c3ccccc3)cc1)[C@@H]2CO	-8.94*
COc1ccccc1C#Cc1ccc([C@H]2[C@@H](CO)N3CCCCN(S(C)(=O)=O)C[C@H]23)cc1	-9.88*
O=C(Cc1ccccc1)N1CC(=O)N2[C@H](CO)[C@H](c3ccc(Br)cc3)[C@H]2C1	-1.63
COc1cc(CN2CC3(CCN(S(=O)(=O)c4cn(C)cn4)CC3)c3c(n(C)c4cc(OC)ccc34)[C@@H]2CO)cc(OC)c1	0.00769
CCCC(=O)Nc1ccc2c(c1)OC[C@H](C)N(CC1CCOCC1)C[C@H](C)[C@@H](OC)CN(C)C2=O	-0.767
CN1C(=O)c2cc(NS(C)(=O)=O)ccc2OC[C@@H]2O[C@@H](CC(=O)N3CCOCC3)CC[C@H]21	-1.04
O=C1[C@H](Cc2ccc(F)cc2)CCn2cc(nn2)COC[C@H]2CCCN12	0.202
CCc1csc(N2[C@H](C#N)[C@H](c3ccccc3C3=CCCC3)[C@H]2CO)n1	1.03
COc1cccc(-c2ccc([C@H]3[C@@H](CO)N4CCCCN(C(=O)c5ccc(F)cc5)C[C@H]34)cc2)c1	-3.25*
O=C(c1ccncc1)N1CC(=O)N2[C@H](CO)[C@H](c3ccc(-c4cccnc4)cc3)[C@@H]2C1	1.6
CN(C)CC(=O)N[C@@H]1CC[C@H](CCNC(=O)C2CCC2)O[C@@H]1CO	1.96
CCCC#Cc1ccc([C@@H]2[C@@H](CO)N3C(=O)CN(C(=O)c4cccc(F)c4)C[C@@H]23)cc1	0.51
COCC(=O)N1CCCCN2[C@@H](CO)[C@H](c3ccc(C#Cc4cccnc4)cc3)[C@@H]2C1	-6.27*
COc1ccc(-c2ccc([C@H]3[C@@H](C#N)N(C(=O)C4CCCC4)[C@@H]3CO)cc2)cc1	3.25
Cc1cccc(-c2ccc([C@@H]3[C@@H](CO)N4CCCCN(S(=O)(=O)c5cccs5)C[C@@H]34)cc2)c1	-3.77*
FC(F)(F)c1cccc(CN2[C@@H]3CNC[C@H]2[C@@H]3c2ccc(-c3cccnc3)cc2)c1	-0.868
COCC(=O)N1CCCCN2[C@H](CO)[C@@H](c3ccc(-c4ccc(C)cc4)cc3)[C@@H]2C1	1.22
N#Cc1ccc(-c2ccc([C@H]3[C@H](CO)N4CCCCN(S(=O)(=O)c5ccccc5)C[C@@H]34)cc2)cc1	2.12
O=C(Nc1ccccc1F)N1CCCCN2[C@H](C1)[C@H](c1ccc(C#Cc3cccnc3)cc1)[C@@H]2CO	1.98
O=C(C1CC1)N1CC(=O)N2[C@H](CO)[C@H](c3ccc(C#Cc4cccc(F)c4)cc3)[C@H]2C1	-9.59*
N#Cc1ccc(-c2ccc([C@@H]3[C@@H](CO)N4C(=O)CN(C(=O)C5CCCCC5)C[C@H]34)cc2)cc1	0.0893
CCS(=O)(=O)N1CCCCN2[C@H](CO)[C@H](c3ccc(-c4ccccc4)cc3)[C@H]2C1	0.627
O=C(C1CCC1)N1CC(=O)N2[C@H](CO)[C@@H](c3ccc(-c4ccccc4F)cc3)[C@@H]2C1	-9.06*
O=C(Nc1cc(F)ccc1F)N1CCCCN2[C@@H](CO)[C@H](c3ccc(-c4cccnc4)cc3)[C@@H]2C1	2.16
C(=C\c1ccc(C2[C@H]3CNC[C@@H]2N3Cc2cncnc2)cc1)/c1ccccc1 (stereo partly specified)	0.522
SMILES	IDE exosite FP
Cc1cccc(-c2ccc([C@H]3[C@@H](CO)N4CCCCN(Cc5ccncc5)C[C@H]34)cc2)c1	-5.92*
O=C(c1cnccn1)N1CC(=O)N2[C@@H](CO)[C@H](c3ccc(/C=C/c4ccccc4)cc3)[C@@H]2C1	-6.47*
O=C(Nc1ccccc1F)N1CCCCN2[C@H](C1)[C@H](c1ccc(-c3cccnc3)cc1)[C@@H]2CO	0.335
Cc1cccc(-c2ccc([C@H]3[C@@H](CO)N4CCCCN(S(=O)(=O)c5cccc(C)c5)C[C@@H]34)cc2)c1	-1.08
N#C[C@H]1[C@@H](c2ccccc2C2=CCCC2)[C@H](CO)N1C(=O)C1CCCC1	5.35
COc1ccc2c3c(n(C)c2c1)[C@H](CO)N(Cc1ccccc1Cl)CC31CCN(C(=O)CC2CC2)CC1	-4.14*
N#C[C@H]1[C@@H](c2ccc(-c3ccccc3F)cc2)[C@H](CO)N1C(=O)C1CCC1	-0.675
COCC(=O)N1[C@H](C#N)[C@@H](c2ccccc2-c2cccc(C)c2)[C@@H]1CO	0.0636
